# The list is not random: actives were taken first. Their share in the collection is about 4.6%.
# MARV entry inh: Marburg virus entry inhibition | Marburg virus pseudotyped entry inhibition, cell reporter | Potency, µM (highest dose often 37.8 µM), inactives show at the highest dose activity change, negative = inhibition, usual class: inhibitors | hit rate 1.8% among 300,000; calls by dose curve; tested in HEK293 cells
# HCV inh: HCV inhibition. Huh7.5.1 HCVcc-Cre infection, luciferase reporter, 44 h. Potency, µM (doses to about 41.8 µM), for the others: at the top dose activity change, negative = inhibition, usual class: inhibitors. hit rate 3.4% among 340,000. AID 651820; active = well fitted inhibition curve with a large enough effect; inconclusive = small, poorly fitted or top-dose-only effect, or another doubt; inactive = no such curve, though single readings can be large or run the other way
#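 Luciferase read-out (15 sec integration) after a 15 min room-temperature substrate step quantifies HCVcc-Cre infection. Cells, 1,000 per well, had compound added 4 h post-plating, then virus at ~0.5 moi, and were cultured 44 h.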
# LASV entry inh: inhibitors of Lassa virus binding or cell entry | Lassa virus pseudotype entry inhibition, cell reporter | Potency, µM (highest dose often 37.9 µM), without a hit: at the top dose activity change, negative = inhibition, actives largely listed as inhibitors | hit rate 1.2% among 300,000; calls by dose curve; tested in HEK293 cells; also: nearly all actives have a fitted effect of over 50% in size
# Vaccinia mCherry: vaccinia inhibition (mCherry reporter); AID 720579; Vaccinia virus mCherry reporter infection, fluorescence; Potency, µM (highest dose often 36.5 µM), without a hit: top-dose activity change, negative = inhibition, most hits filed as inhibitors; hit rate 0.63% among 310,000; calls by dose curve; tested in A549 cells; also: nearly all actives have a fitted effect of over 35% in size
# Vaccinia Venus: vaccinia inhibition (Venus reporter) | Vaccinia virus Venus reporter expression, fluorescence | Potency, µM (doses to about 36.5 µM), for inactives: top-dose activity change, negative = inhibition, actives largely listed as inhibitors | hit rate 0.46% among 330,000 | AID 720580; calls by dose curve; tested in A549 cells; also: nearly all actives have a fitted effect of over 30% in size
# * hit, by the source's call; i = inactive; ? = inconclusive; . = not tested or not shown; [ ] = dose if it differs, or a comment. % is scaled to controls: 0 for no effect and ±100 for the full control effect; potency is read from the fitted curve at half-maximal effect.
SMILES,MARV entry inh,HCV inh,LASV entry inh,Vaccinia mCherry,Vaccinia Venus
Cc1snc(S(=O)(=O)/C(C#N)=N/Nc2cccc(C(F)(F)F)c2)c1C#N,0%,-5%,5%,11µM*,?
CCN(CC)S(=O)(=O)c1ccc(N/N=C/c2ccc(O)cc2O)nc1,3.3µM*,?,2.3µM*,4µM*,?
COc1cc(CN2CCCC(n3cc(C(=O)N4CCCCC4)nn3)C2)cc(OC)c1 (stereo not drawn),.,.,.,-26%,-28%
Cc1ccc(S(=O)(=O)Nc2ccc(C(=O)Nc3ccncc3)cc2)cc1,?,-10%,-12%,-25%,-10%
COc1ccc(-n2c(COc3ccc(C)cc3)nnc2SCc2ccc(C#N)cc2)cc1,?,22µM*,-16%,.,.
COc1cc(OC)c(NC(=O)CN2C(=O)CCn3nc(-c4cccn4C)cc32)cc1Cl,.,.,16%[46.1 µM],-17%,-11%
c1cncc(CNc2ncnc3sc4c(c23)CCCC4)c1,?,?,-20%,-18%,-14%
CC(C)NC(=O)c1cn(C2CCCN(C(=O)c3cc4ccccc4oc3=O)C2)nn1 (stereo not drawn),.,.,.,-8%,-13%
COc1cc(=O)n2c(c1C(=O)N(C)Cc1nonc1C)CCN(Cc1cccc(Cl)c1)CC2,.,.,.,-9%,0%
O=C(COCc1cc(-c2cccs2)on1)NCc1cccc(Cl)c1,.,.,-1%[46.1 µM],-13%,0%
CCCN(CCC)CCCNC(=S)Nc1ccc2nc(N3CCCC3)cc(C)c2c1,.,10µM*,.,.,.
Cc1cc(C)n(C[C@@H]2CC(=O)N(c3ccc(F)c(Cl)c3)C2=O)n1,3%,.,.,.,.
CN(C)c1ccc(/C=C/c2sc3ccccc3[n+]2CCCCI)cc1,.,.,.,298%,i
Cc1cc(C)n(-c2ccc(C(=O)N3CCc4c(cnc(C)c4CNC(=O)c4ccccc4F)C3)cc2)n1,.,.,.,-14%,-6%
Cc1cc(N/N=C/c2cccc(F)c2)nc(NCc2ccccc2)n1,16µM*,-23%,?,?,?
Cc1ccc(S(=O)(=O)N2CCCCC2)cc1NC(=O)CNC(C)c1ccc(Cl)c(Cl)c1 (stereo not drawn),.,8.9µM*,.,.,.
CCN(Cc1ccncc1)Cc1ccc2c(c1)CN(C(=O)c1cccc(-n3nc(C)cc3C)c1)CCO2,.,.,.,-11%,-2%
CSc1nc(C)cc(OCC(=O)N/N=C/c2ccccc2O)n1,2.8µM*,6.3µM*,?,11µM*,?
COC(=O)C1N2C(=O)N(C)[C@H](C(=O)OC)[C@H]2SC1(C)C (stereo partly drawn),.,.,.,i,-7%
O=C(NC1CC1)c1cccc2c1C(=O)c1ccc(N3CCC(Cc4ccccc4)CC3)cc1S2(=O)=O,.,10µM*,.,-18%,-2%
COc1ccc(OCc2nc3ccccc3n2C(C)c2ccccc2)cc1 (stereo not drawn),17%[46.1 µM],.,18%[46.1 µM],-14%,-8%
CC=COC(=O)N[C@@H](c1ccccc1)[C@]1(C(=O)OCC)CCCC1=O,2%[14.2 µM],.,.,.,.
Cc1cc(C)nc(/N=C(\N)Nc2ccc(C(C)C)cc2)n1,10µM*,11µM*,?,-16%[7.34 µM],-17%[7.34 µM]
Cc1cccc(-c2cc3nc4c(c(N5CCOCC5)n3n2)CCCC4)c1,?,?,?,?,-20%
COc1ccccc1CCNC(=O)C(C)Sc1nc(-c2ccccc2)cc(C(F)(F)F)n1 (stereo not drawn),-11%[46.1 µM],.,6%[46.1 µM],-17%,-9%
SMILES,MARV entry inh,HCV inh,LASV entry inh,Vaccinia mCherry,Vaccinia Venus
COc1ccc(CCNCc2c(OC)ccc3ccccc23)cc1,.,?,.,?,-19%
COc1ccc(C(=O)NC(=S)NNC(=O)c2ccccc2O)cc1,13µM*,-20%,-4%,13µM*,?
Cc1c(NC(=O)C(C)(C)Oc2ccc(Cl)cc2)cccc1-c1nc2ccccc2o1,?,.,?,-18%,-15%
COc1ccc(N2CC(C(=O)Nc3cc(C(F)(F)F)ccc3N3CCCC3)CC2=O)c(OC)c1 (stereo not drawn),?,?,?,?,-25%
COc1ccc(C(=O)c2c(N)c(C(=O)Nc3cccc(OC)c3)c3ccccn23)cc1,-2%[46.1 µM],.,7%[46.1 µM],-5%,-1%
Cc1cc2oc(C(=O)Nc3ccc(S(=O)(=O)N4CCCC(C)C4)cc3)cc(=O)c2cc1Cl (stereo not drawn),11µM*,1%,?,11%,-12%
Nc1ccc(/C=C/c2cccc3cccnc23)cc1,.,.,.,-8%,-21%
COc1ccc(-c2cc(C(=O)Nc3c(C)nn(Cc4ccc(Cl)cc4)c3C)no2)cc1,23µM*,?,-6%,.,.
Cc1c(C(=O)Nc2ccc3nc(N4CCOCC4)sc3c2)oc2ccccc12,.,11µM*,.,.,.
Cc1ccc([N+](=O)[O-])cc1S(=O)(=O)N1CCn2cccc2C1c1ccccc1 (stereo not drawn),.,.,1%[46.1 µM],-10%,0%
COc1cc(OC)c(OC)cc1CCC(C)NCCC(c1ccccc1)c1ccccc1 (stereo not drawn),.,7.9µM*,.,?,?
O=C(Cn1cc(C(F)(F)F)ccc1=O)N/N=C/c1ccc(F)cc1,7%[46.1 µM],31%,1%,2%,-2%
CN(C)c1ccc(N2C(=O)CSC2=S)cc1,21%,8%,-2%,241%,321%
COc1ccc(COC(=O)NNC(=O)c2ccc(OC)cc2)cc1,7%,-4%,1.3µM*,-4%,-6%
COc1ccc(C(=O)Nc2ccc(N3CCN(C(=O)c4ccccc4C)CC3)cc2)cc1,-21%,11µM*,-24%,i,-18%
NC(=O)c1sc2nc3c(c(-c4ccco4)c2c1N)CCCC3,.,-27%,.,.,.
CCN(C(C)=O)c1cnc(C=NNC(N)=S)c2ccccc12,?,6.3µM*,8.9µM*,?,?
COCCNC(=O)C(=O)Nc1ccc2c(c1)N(S(=O)(=O)c1cccs1)CCC2,?,?,1.8µM*,-15%,?
Cc1c(O)c2c(c(C(=O)/C=C/c3ccccc3)c1O)OC(C)(C)C=C2,.,.,.,-13%,-19%
CC(=O)Nc1cccc(-c2cc3c(c4c2ccn4C)C2CCC3C2)c1 (stereo not drawn),.,.,4%[46.1 µM],.,.
Nc1cc2c(cc1Cl)-c1ccccc1C2=NO,?,5µM*,29%,?,?
O=C(Nc1ccc(S(=O)(=O)Nc2ccc(Cl)cc2)cc1)C1CCCO1 (stereo not drawn),-14%,22µM*,?,.,.
COc1ccc2nc(Nc3nc(CSc4ccc(C)cc4)cc(=O)[nH]3)nc(C)c2c1,-1%[46.1 µM],12%,8%,9%,-1%
CCCCCc1cc(=O)oc2c(C(CCN3CCCC(C)C3)c3ccc(N(C)C)cc3)c(OC)cc(OC)c12 (stereo not drawn),.,-15%,.,11µM*,?
O=C(COC(=O)c1ccc(Cl)c(S(=O)(=O)NCc2ccccc2)c1)NC1CC1,6%,0%,13%,-10%,-5%
CCc1c(C)sc(NC(=O)CN2CCN(C(=O)c3ccco3)CC2)c1C(=O)OC,?,11µM*,3.5µM*,-8%,-18%
O=C1CCNc2cc3ccccc3cc21,0%,-5%,-4%,22µM*,?
